Test [1] is described as follows: Quantitative High-Throughput drug screen in 47 multiple myeloma cell lines against the NCATS MIPE library collection: Karpas620_DSMZ cell viability assay (AID 1918959). Note: nearly all actives have a fitted effect of over 30% in size. The essentials: (§1)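 qHTS of the MIPE 4.0 collection: 500 myeloma cells/well, 48 h drug exposure at 37C in 5% CO2, then CellTiter-Glo for 5 min at room temperature before luminescence reading.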
A short description of test [2]: Quantitative High-Throughput drug screen in 47 multiple myeloma cell lines against the NCATS MIPE library collection: KMM1_JCRB cell viability assay (AID 1918960). Note: nearly all actives have a fitted effect of over 30% in size. The essentials: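 Viability screen: myeloma cells (500/well) incubated 48 h at 37 °C, humidified 5% CO2, with pinned library compounds; CellTiter-Glo added, luminescence read; DMSO wells set 100%, medium-only wells 0%.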

Test [3] in a line: Quantitative High-Throughput drug screen in 47 multiple myeloma cell lines against the NCATS MIPE library collection: Karpas417_ECACC cell viability assay (AID 1918961). The conditions noted are these: Karpas417 myeloma viability, CellTiter-Glo ATP luminescence, 48 h; viability (% of DMSO): at 45.8 µM (top of the series). The essentials: (§2)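 Luminescent ATP measurement with CellTiter-Glo gives viability, scaled between DMSO-only wells (100%) and media-only wells (0%). Cells, 500 per well, faced library compounds for 48 hours at 37C.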

The nature of test [4]: Quantitative High-Throughput drug screen in 47 multiple myeloma cell lines against the NCATS MIPE library collection: KHM11_PLB cell viability assay (AID 1918962). Note: nearly all actives have a fitted effect of over 35% in size. The procedure, abridged:
as §1

Test [5] can be described thus: Quantitative High-Throughput drug screen in 47 multiple myeloma cell lines against the NCATS MIPE library collection: JIM3_ECACC cell viability assay (AID 1918963; note: nearly all actives have a fitted effect of over 35% in size). The essentials: as §1
A short description of test [6]: Quantitative High-Throughput drug screen in 47 multiple myeloma cell lines against the NCATS MIPE library collection: JIM1_ECACC cell viability assay (AID 1918964). The procedure, abridged:
(§3)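 Inhibition of cell viability is measured here. Each line was plated at 500 cells per well, treated with MIPE 4.0 drugs, kept 48 hours at 37C, then assayed for ATP content by CellTiter-Glo luminescence.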

A short description of test [7]: Quantitative High-Throughput drug screen in 47 multiple myeloma cell lines against the NCATS MIPE library collection: INA6_PLB cell viability assay (AID 1918965; note: nearly all actives have a fitted effect of over 55% in size). The essentials:
as §2

Test [8] is described as follows: Quantitative High-Throughput drug screen in 47 multiple myeloma cell lines against the NCATS MIPE library collection: H1112_PLB cell viability assay (AID 1918967; note: nearly all actives have a fitted effect of over 30% in size). The essentials: as §3
Test [9] in a line: Quantitative High-Throughput drug screen in 47 multiple myeloma cell lines against the NCATS MIPE library collection: Karpas25_ECACC cell viability assay (AID 1918968; note: nearly all actives have a fitted effect of over 35% in size). The essentials:
as §3

Test [10] is described as follows: Quantitative High-Throughput drug screen in 47 multiple myeloma cell lines against the NCATS MIPE library collection: KMS27_JCRB cell viability assay (AID 1918970). Note: nearly all actives have a fitted effect of over 30% in size. The settings on record: KMS27 myeloma cells, CellTiter-Glo ATP viability, 48 h; viability (% of DMSO): at 45.8 µM (top of the series). The essentials: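 Each line is seeded at 500 cells per well and treated with library compounds for 48 hours under 37 °C, 5% CO2. CellTiter-Glo is then added for 5 min at room temperature before median relative luminescence is recorded.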
(In general: ATP-based viability assays read luminescence as a measure of living cells.)

Test [11] is described as follows: Quantitative High-Throughput drug screen in 47 multiple myeloma cell lines against the NCATS MIPE library collection: KMS12BM_JCRB cell viability assay (AID 1918971). Note: nearly all actives have a fitted effect of over 35% in size. The procedure, abridged:
(§4)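 Viability readout: CellTiter-Glo luminescence following 5 min room-temperature incubation with reagent. Prior exposure: 48 h, 37C, humidified 5% CO2, 500 cells per well.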

Test [12] in a line: Quantitative High-Throughput drug screen in 47 multiple myeloma cell lines against the NCATS MIPE library collection: KMS12PE_JCRB cell viability assay (AID 1918972). Note: nearly all actives have a fitted effect of over 30% in size. The procedure, abridged: as §2
A short description of test [13]: Quantitative High-Throughput drug screen in 47 multiple myeloma cell lines against the NCATS MIPE library collection: KMS20_JCRB cell viability assay (AID 1918973). Note: nearly all actives have a fitted effect of over 45% in size. The procedure, abridged: as §3
The nature of test [14]: Quantitative High-Throughput drug screen in 47 multiple myeloma cell lines against the NCATS MIPE library collection: KMS26_JCRB cell viability assay (AID 1918975). Note: nearly all actives have a fitted effect of over 45% in size. The procedure, abridged:
as §4

A short description of test [15]: Quantitative High-Throughput drug screen in 47 multiple myeloma cell lines against the NCATS MIPE library collection: MMM1_PLB cell viability assay (AID 1918976). Note: nearly all actives have a fitted effect of over 35% in size. The procedure, abridged: (§5)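 qHTS format: cells plated (500/well), pin-dosed with MIPE 4.0 compounds, kept 48 h at 37 °C. Readout was CellTiter-Glo luminescence, median RLU.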
The nature of test [16]: Quantitative High-Throughput drug screen in 47 multiple myeloma cell lines against the NCATS MIPE library collection: MOLP8_DSMZ cell viability assay (AID 1918977). Note: nearly all actives have a fitted effect of over 45% in size. The essentials: as §5
A short description of test [17]: Quantitative High-Throughput drug screen in 47 multiple myeloma cell lines against the NCATS MIPE library collection: NCIH929_DSMZ cell viability assay (AID 1918978). Note: nearly all actives have a fitted effect of over 35% in size. The essentials:
as §5

Test [18] can be described thus: Quantitative High-Throughput drug screen in 47 multiple myeloma cell lines against the NCATS MIPE library collection: OCIMY1_PLB cell viability assay (AID 1918979). Note: nearly all actives have a fitted effect of over 35% in size. The essentials:
as §5

A short description of test [19]: Quantitative High-Throughput drug screen in 47 multiple myeloma cell lines against the NCATS MIPE library collection: JJN3_DSMZ cell viability assay (AID 1918966; note: nearly all actives have a fitted effect of over 50% in size). The procedure, abridged:
as §3

Test [20] is described as follows: Quantitative High-Throughput drug screen in 47 multiple myeloma cell lines against the NCATS MIPE library collection: KMS21BM_JCRB cell viability assay (AID 1918974). The settings on record: ATP luminescence, 48 h; viability: at 45.8 µM (top of the series). The essentials:
as §3

Molecules are shown by their SMILES. Inconclusive results are not listed. Active and inactive are the calls of the source. Calls come from the whole dose curve; as a rule, active = well fitted curve in the direction sought with a large enough effect; inconclusive = small, poorly fitted or top-dose-only effect, or another doubt; inactive = no such curve, though single readings can be large; an effect the other way counts as inactive or inconclusive.
Potency is the fitted concentration of half-maximal effect.

In the case of `CC(=O)[C@]1(O)Cc2c(O)c3c(c(O)c2[C@@H](O[C@H]2C[C@H](N)[C@@H](O)[C@H](C)O2)C1)C(=O)c1ccccc1C3=O`, the Potency is 2.09 µM (active) in test [1]; 2.35 µM (active) in test [2]; 2.35 µM (active) in [3]; 0.296 µM (active) in [4]; 0.264 µM (active) in [5]; 1.18 µM (active) in test [6]. In addition, the Potency in test [7] is 0.0935 µM (active); in test [8], 0.187 µM (active); in test [9] it was 0.148 µM (active); in test [10], 1.18 µM (active); in test [11], 0.235 µM (active); in test [12], 2.09 µM (active). Besides, the Potency in test [13] was 0.105 µM (active); in test [14], 0.264 µM (active); in test [15] it was 0.148 µM (active); in test [16], 0.132 µM (active); in [17], 0.166 µM (active); in test [18] it was 0.743 µM (active).

Turning to `N#Cc1cc(NC(=O)Nc2nnc(-c3ccncc3)s2)ccc1-c1cn[nH]c1`, the Potency entry in [1], in [2], in test [3], in [4], in test [5] and in test [6] was “inactive” in each case. Besides, the Potency entry in test [7], in test [8], in [9], in test [10], in test [14] and in [17] was “inactive” in each case. Besides, the Potency result in [18] was “inactive”. Further, the Potency in [15] was 3.32 µM (active).

As for `NC(=O)N1CCC(CC(=O)N2CCC([C@H]3c4ncc(Br)cc4CCc4cc(Cl)cc(Br)c43)CC2)CC1`, the Potency in test [1] was 14.8 µM (active); in test [2] it was 18.7 µM (active); in test [3], 10.5 µM (active); in test [4] it was 0.0372 µM (active); in test [5], 18.7 µM (active); in test [6] it was 5.9 µM (active). Further, the Potency is 7.43 µM (active) in test [7]; 16.6 µM (active) in test [19]; 14.8 µM (active) in test [9]; 18.7 µM (active) in test [11]; 11.8 µM (active) in [12]; 13.2 µM (active) in test [20]. Further, the results for the Potency in test [14], in [15] and in [18] were 20.9 µM (active), 16.6 µM (active) and 20.9 µM (active), respectively.

In the case of `COc1cccc2c1C(=O)c1c(O)c3c(c(O)c1C2=O)C[C@@](O)(C(C)=O)C[C@H]3O[C@H]1C[C@H](N)[C@H](O)[C@H](C)O1`, the Potency in [1] is 0.0662 µM (active); in test [2], 0.0743 µM (active); in [3], 0.0469 µM (active); in test [4] it was 0.235 µM (active); in test [5], 0.0935 µM (active); in test [6], 0.0743 µM (active). In addition, the Potency in test [7] was 0.0332 µM (active); in [19], 0.105 µM (active); in test [8] it was 0.209 µM (active); in [9], 0.0372 µM (active); in [10], 0.0372 µM (active); in [11] it was 0.0662 µM (active). Moreover, the Potency is 0.0662 µM (active) in test [12]; 0.0526 µM (active) in test [13]; 0.296 µM (active) in [14]; 0.166 µM (active) in test [15]; 0.132 µM (active) in [16]; 0.0469 µM (active) in test [17].

For the compound `CC(C)(N)c1ccc(-c2nc3ccccc3nc2-c2ccccc2)cc1`, the Potency in test [1] is 10.5 µM (active); in [2], 18.7 µM (active); in test [3], 0.372 µM (active); in test [4], 8.33 µM (active); in test [7], 9.35 µM (active); in test [19], 20.9 µM (active). Also, the Potency in test [8] was 14.8 µM (active); in test [9] it was 16.6 µM (active); in test [10], 18.7 µM (active); in test [11] it was 26.4 µM (active); in test [12] it was 7.43 µM (active); in test [13] it was 4.18 µM (active). In addition, the Potency in test [20] was 5.26 µM (active); in test [14], 26.4 µM (active); in test [15], 18.7 µM (active); in test [17], 4.69 µM (active).

For the origin of these results see PubChem BioAssay (NCATS).
